Assay results taken from PMC4336329 (PLoS ONE, 2015).
Hit rate of the full screen: of about 310,000 compounds, about 14,000 (4.5%) showed an effect of 50% or more. Effects have a minus sign here. Shown is part of a subset that was picked to be rich in strong results.

Target: human ether-à-go-go-related gene (hERG) potassium channel (human, UniProt Q12809)
Assay: primary screen, population patch clamp on CHO cells stably expressing hERG; higher = less effect of the substance
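Further: peak tail current of the secondary pulse compared with the same well before compound.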

human ether-à-go-go-related gene (hERG) potassium channel, sequence (Q12809 whole entry, looked up): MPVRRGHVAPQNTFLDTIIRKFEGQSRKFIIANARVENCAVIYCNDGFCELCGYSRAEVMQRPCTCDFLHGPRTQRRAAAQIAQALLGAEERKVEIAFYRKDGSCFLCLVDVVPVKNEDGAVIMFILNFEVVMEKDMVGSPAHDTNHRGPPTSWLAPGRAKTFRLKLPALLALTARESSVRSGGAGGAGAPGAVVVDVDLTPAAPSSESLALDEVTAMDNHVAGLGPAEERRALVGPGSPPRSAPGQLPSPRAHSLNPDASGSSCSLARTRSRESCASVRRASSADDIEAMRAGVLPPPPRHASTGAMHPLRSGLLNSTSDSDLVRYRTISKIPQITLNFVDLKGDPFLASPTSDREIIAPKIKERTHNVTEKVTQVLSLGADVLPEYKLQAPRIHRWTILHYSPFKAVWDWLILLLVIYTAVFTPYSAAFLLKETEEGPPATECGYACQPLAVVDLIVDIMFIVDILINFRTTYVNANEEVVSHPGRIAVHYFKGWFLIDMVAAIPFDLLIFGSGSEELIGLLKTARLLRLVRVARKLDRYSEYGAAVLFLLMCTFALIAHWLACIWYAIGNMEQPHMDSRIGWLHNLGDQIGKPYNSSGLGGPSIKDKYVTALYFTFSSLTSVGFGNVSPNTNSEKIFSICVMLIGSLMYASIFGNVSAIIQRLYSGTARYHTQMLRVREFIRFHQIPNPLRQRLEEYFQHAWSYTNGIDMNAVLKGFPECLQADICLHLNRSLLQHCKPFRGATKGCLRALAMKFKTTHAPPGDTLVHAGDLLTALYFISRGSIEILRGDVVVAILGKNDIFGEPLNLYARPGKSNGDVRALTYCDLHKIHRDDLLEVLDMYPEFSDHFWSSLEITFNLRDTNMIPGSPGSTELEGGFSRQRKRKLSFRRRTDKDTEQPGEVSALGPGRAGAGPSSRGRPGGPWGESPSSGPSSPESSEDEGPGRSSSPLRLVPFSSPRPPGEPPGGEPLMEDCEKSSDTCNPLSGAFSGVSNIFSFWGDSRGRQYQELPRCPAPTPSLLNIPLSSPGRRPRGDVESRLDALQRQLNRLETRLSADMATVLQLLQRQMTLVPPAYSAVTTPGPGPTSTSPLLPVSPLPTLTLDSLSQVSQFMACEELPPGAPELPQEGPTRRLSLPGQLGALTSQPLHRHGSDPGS

SMILES | hERG current change (%, negative = inhibition) at 10uM
CCSc1ccc2c(c1)N(CCCN1CCN(C)CC1)c1ccccc1S2.O=C(O)CC(O)C(=O)O | -54.2%
COC(=O)C1=CN(CC2CCCO2)C=C(C(=O)OC)C1c1ccccc1C(F)(F)F (centres unmarked) | 8.49%
O=C1NC(Cc2ccccc2)c2nc3ccccc3c(=O)n2-c2cc(Cl)ccc21 (centres unmarked) | 11.4%
CN1CCN(c2ccccc2NC(=O)c2c(F)cccc2F)CC1 | -19.9%
O=C(CN1CCOCC1)Nc1ncc(Cc2cccc3ccccc23)s1 | -23.3%
CC1CN(S(=O)(=O)c2cccc(C(=O)Nc3ccc(S(=O)(=O)NC4=NCCCCC4)cc3)c2)CC(C)O1 (centres unmarked) | -5.97%
Cc1cc(=O)oc2cc(OCC(O)CN3CCc4ccccc4C3)ccc12 (centres unmarked) | -31.7%
Cc1cc(NCCCn2ccnc2)n2ncc(-c3ccccc3)c2n1 | -67.6%
Cc1csc(NC(=O)CSc2nncc(=O)n2N)n1 | 19%
CC(C)Oc1ccc(C(CC(=O)O)NC(=O)c2cccs2)cc1 (centres unmarked) | -2.74%
CC(C)Oc1ccc(S(=O)(=O)N2CCOCC2)cc1NC(=O)CN1C(=O)NC2(CCCC2)C1=O | -17.8%
CCCc1nn(C)c2c(=O)[nH]c(-c3cc(S(=O)(=O)N(CCO)CCO)ccc3OCC)nc12 | 0.59%
O=C(NCc1ccccc1)c1cccc(S(=O)(=O)N2CCCCC2)c1 | -52.5%
O=C(CNC(=O)/C(=C\c1ccc(Br)cc1)NC(=O)c1ccccc1)OCc1ccccc1 | -59.9%
CC1=NN(c2ccccc2)C(=O)/C1=C/c1ccc[nH]1 | -7.74%
COc1ccc(N2CCN(c3nc(Nc4ccc(C)c(F)c4)nc(N4CCCC4)n3)CC2)cc1 | 8.35%
CCn1cnc2cc(NCc3ccc(OC)cc3)ccc21 | -39.4%
CN1CCC(N(CCc2ccccc2)C(=O)CCC(=O)O)CC1 | -1.87%
CCN(CC)C(=O)c1ccc2c(c1)C1C(Cl)C(Sc3ccccc3[N+](=O)[O-])CC1C(C(=O)O)N2 (centres unmarked) | -59.3%
CCOc1ccc(C(=O)OC2CCCN(C)C2)cc1.Cl (centres unmarked) | -18.1%
COc1ccc(OC)c(NC(=O)NCCc2cccc(Cl)c2)c1 | 10.1%
COc1ccc(-c2csc3nc(-c4ccccc4)oc(=O)c23)cc1OC | 14.3%
CC(=O)c1ccc(S(=O)(=O)N2CCN(c3nc(-c4cccnc4)nc4ccccc34)CC2)cc1 | -40.4%
Brc1cc2c(cc1Br)OCCOCCOCCO2 | -11.5%
CCOCc1[nH]c(=S)[nH]c(=O)c1Cc1ccc(OCC)cc1 | 9.49%
Cc1c(C(=O)N2CCN(S(C)(=O)=O)CC2)oc2ccccc12 | 3.49%
O=C(CCS(=O)(=O)c1ccc(F)cc1)Nc1nnc(-c2ccc(F)cc2)o1 | -10.7%

SMILES | hERG current change (%, negative = inhibition) at 10uM
CC(=O)Nc1cc(C)nn1-c1nc(C)cc(C)n1 | 25.4%
O=C(CSc1nn(-c2ccc(Cl)cc2)c(=S)s1)N1CCN(C(=O)c2ccco2)CC1 | -70.5%
CCCCCCCCCCOC(=O)Cn1c(COc2ccc(OC)cc2)[n+](C)c2ccccc21.[Cl-] | -83.3%
CCOc1cc(/C=C(\C#N)C(=O)NCC2CCCO2)ccc1O (centres unmarked) | -3.03%
Cc1nn(-c2ccccc2)c(C)c1NC(=O)COC(=O)CCCOc1ccccc1 | 6.69%
CN(C(=O)Cn1nnc(-c2ccc(F)cc2)n1)C1CCS(=O)(=O)C1 (centres unmarked) | -2.38%
Cl.OC(CNCc1ccc(-c2ccccc2)cc1)c1ccccc1 (centres unmarked) | -16.1%
O=C(CSc1nnc(CNC(=O)c2ccco2)o1)Nc1nc2ccccc2s1 | 16.1%
CC(=O)c1c(N2CCN(c3ccc(F)cc3)CC2)nc(=S)n(-c2ccccc2)c1C | -75%
COc1ccc(OCC(=O)N2CCN(CC3CC4C=CC3C4)CC2)cc1 (centres unmarked) | -26.6%
O=C(NCCc1nc2ccccc2[nH]1)c1ccco1 | 2.94%
CCCOc1ccc(C(=O)N2CCN(Cc3ccc4c(c3)OCO4)CC2)cc1 | -67.7%
O=C(Cc1ccccc1)NNC(=S)NC(=O)c1cccnc1 | 14.7%
CC(C)(C)c1ccc(C(=O)OCCN2CCCCC2)cc1.Cl | -47.6%
CS(=O)(=O)O.Cc1c(O)cccc1C(=O)N[C@@H](CSc1ccccc1)[C@H](O)CN1C[C@H]2CCCC[C@H]2C[C@H]1C(=O)NC(C)(C)C | -4.69%
c1ccc(CSc2nnc(-c3cccs3)n2Cc2ccco2)cc1 | -46.8%
CC1CCCCN1C(=O)COC(=O)c1cc(-c2cccs2)nn1-c1ccccc1 (centres unmarked) | 0.387%
CCOC(=O)C1=C(SCC(=O)Nc2ccccc2)NC(=O)C(C#N)C12CCCCC2 (centres unmarked) | -5.43%
Cl.Nn1cnnc1N/N=C/c1ccc(Cl)c([N+](=O)[O-])c1 | -26.6%
CCOc1ccc(C(=O)CCC(=O)NC(CC(C)C)C(=O)OC)cc1 (centres unmarked) | -2.17%
CNC(=O)N1c2ccccc2NC(=O)CC1C (centres unmarked) | 9.32%
COc1cccc(C(C(=O)NC2CCCC2)N(C(=O)c2ccco2)c2ccc(NC(C)=O)cc2)c1OC (centres unmarked) | -64%
Cl.OCCNCCNCc1ccccc1OCc1ccccc1 | 8.83%
O=C(CNC(=O)c1ccco1)NCC(=O)OCc1cccc(Cl)c1 | -13%
CCCCCC(=O)N1CCN(CCN=CC2=C(O)CC(c3cccs3)CC2=O)CC1 (centres unmarked) | -106%
CN(Cc1cccs1)C(=O)c1ccc(S(=O)(=O)NCc2ccco2)cc1 | -54.2%
Cc1ccc(NC(=S)Nc2ccc(OC(F)F)c(Cl)c2)cc1Cl | 16.5%

SMILES | hERG current change (%, negative = inhibition) at 10uM
OCCC1CN(Cc2cnc(N3CCCC3)s2)CCN1C1CCCC1 (centres unmarked) | -7.38%
CC(C)CCNC(=O)C1CCN(C(=O)N(C)C)CC1 | 14.5%
COc1ccccc1N1CCc2c(C)nc3c(OC)cccc3c21 | -61%
N#C/C(=C\c1c(N2CCC(C(N)=O)CC2)nc2ccccn2c1=O)C(=O)NC1CCCCC1 | 20.9%
Br.O=C(CN1C2=NCCCN2c2ccccc21)c1cccc(Br)c1 | -71%
COc1ccc(C2c3sc(=O)[nH]c3SC3C4CCC(C4)C23)cc1OC (centres unmarked) | -17.5%
CC(C)(C)OC(=O)N1CCC[C@H]1c1nnc(SCc2ccccc2Cl)o1 | -5.07%
CCOc1ccc(C2=CSC3=NCCN23)cc1 | -4.08%
CCCCN(C(=O)NC(=O)Nc1ccccc1OC)S(C)(=O)=O | -2.42%
CSc1ccc(C(=O)C2CCCN(Cc3cnc(SC)nc3)C2)cc1 (centres unmarked) | -76.4%
Cc1cc(C)n(CC(O)CN(c2ccccc2)S(=O)(=O)c2ccccc2)n1 (centres unmarked) | 7.17%
Cc1ccccc1NC(=O)c1ccc2ccccc2c1 | -8.12%
COc1ccc(C(=O)NCCCN2CCOCC2)cc1 | -1.82%
Cc1ccc(NCCC(=O)c2ccc(Br)cc2)cc1 | 0.444%
COc1ccc(/C=N/NC(=O)c2cc(C)n(-c3ccccc3)c2C)cc1OC | -53.2%
Cn1c(SC/C=C/c2ccccc2)nnc1-c1ccco1 | -27.1%
COc1ccc(OC)c(N2C(=O)CC(Cc3ccc(C)cc3)C2=O)c1 (centres unmarked) | -2.87%
CSc1ncc(CN2CCCC(C(=O)c3ccc(C(C)(C)C)cc3)C2)cn1 (centres unmarked) | -31.9%
Cc1cccc(N2CCN(Cc3nc(-c4cccc(Oc5ccccc5)c4)oc3C)CC2)n1 | 4.13%
CCN(CC)S(=O)(=O)c1ccc(NC(=O)COC(=O)c2ccc(NC(=O)CC#N)cc2)cc1 | 20.5%
CCc1cc2c(=O)n(CC(=O)NC3CCCCC3)cnc2s1 | 4.86%
Cn1c(=O)c(C(=O)CN2CCCCCC2)c(N)n(Cc2ccccc2)c1=O | -13.5%
CCOC(=O)c1c(C)[nH]c(C(=O)N/N=C/c2ccc(OC)c(OC)c2)c1C | 12.7%
CCN(CC(=O)Nc1ccc(NC(C)=O)cc1)C(=O)c1cccc(-n2cccc2)c1 | 0.603%
CC(C)(OC(=O)c1ccc(C#N)cc1)c1cc2ccccc2c(=O)o1 | -73.1%
Cc1ccc(SCC(=O)Nc2ccc(N3CCN(C)CC3)c(F)c2)c(C)c1 | -72%
